Reference: PubChem BioAssay AID1671192 (National Center for Advancing Translational Sciences (NCATS), 2021)
Results filed as inconclusive are left out. Unmarked numbers belong to inactive results. The call rests on the fitted dose curve; in most records, active means well fitted curve in the direction sought with a large enough effect; inconclusive means small, poorly fitted or top-dose-only effect, or another doubt; inactive means no such curve, though single readings can be large or run the other way.

These compounds were tested against Polyunsaturated fatty acid lipoxygenase ALOX15 (Homo sapiens) (UniProt P16050) (assay: Counterscreen qHTS for inhibitors of human arachidonate 12S-lipoxygenase (ALOX12): ALOX15 Assay). Settings: purified ALOX15 enzyme activity; series mostly up to 110 µM; activity change, negative = inhibition: at the top concentration.
Summary of the method: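 Xylenol orange–ferric complex formation, read as the 573 nm to 405 nm absorbance ratio, tracks product from 50 uM arachidonic acid turned over for 30 min at RT. Enzyme is 40 nM ALOX15, pH 7.5 HEPES buffer, compound-preincubated 15 min.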
Further: 0% is about no effect.

Chain of Polyunsaturated fatty acid lipoxygenase ALOX15 (Homo sapiens) (P16050 whole entry, looked up): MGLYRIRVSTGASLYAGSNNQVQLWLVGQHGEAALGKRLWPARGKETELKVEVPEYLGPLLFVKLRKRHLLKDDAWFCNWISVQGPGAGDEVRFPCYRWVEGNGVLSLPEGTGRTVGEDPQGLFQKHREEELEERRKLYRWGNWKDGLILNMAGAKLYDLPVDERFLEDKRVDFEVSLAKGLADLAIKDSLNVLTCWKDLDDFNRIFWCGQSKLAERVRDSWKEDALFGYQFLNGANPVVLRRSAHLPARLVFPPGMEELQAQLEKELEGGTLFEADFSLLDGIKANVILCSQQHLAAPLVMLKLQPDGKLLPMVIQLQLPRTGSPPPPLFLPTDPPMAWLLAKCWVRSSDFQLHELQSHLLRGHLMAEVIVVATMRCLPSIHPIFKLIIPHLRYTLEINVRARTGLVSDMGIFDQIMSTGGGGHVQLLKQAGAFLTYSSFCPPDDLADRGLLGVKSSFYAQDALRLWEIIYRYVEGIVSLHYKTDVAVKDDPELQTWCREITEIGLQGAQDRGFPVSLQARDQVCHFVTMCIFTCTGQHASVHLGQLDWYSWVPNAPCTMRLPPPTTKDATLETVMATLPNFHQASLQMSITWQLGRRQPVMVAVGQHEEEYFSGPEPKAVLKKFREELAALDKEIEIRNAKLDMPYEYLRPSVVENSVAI

Question: `CC[C@@H](Nc1ncnc2c1CN(C1CCNCC1)C(=O)CN2C)c1ccccc1` was tested. Which “activity change, negative = inhibition” value did it give?
Answer: Its value is -19.1%.

Question: Which “activity change, negative = inhibition” value does the source give for `O=Cc1cccc(N2CCN(C(=O)c3ccc4c(c3)OCO4)CC2=O)c1` here?
Answer: Its value is -7.4% [at 146 µM].

Question: How did the “activity change, negative = inhibition” value turn out when `O=c1[nH]c(C2CCCN(Cc3cccc(Cl)c3)C2)nc2ccc(F)cc12` (stereo not drawn) was run?
Answer: The value was -9.91%.

Question: `O=C(c1ccc2c(c1)OCO2)N1CCC(c2nnc3n2CCNC3)CC1` was tested. Which “activity change, negative = inhibition” value did it give?
Answer: Its value is -26%.

Question: How did the “activity change, negative = inhibition” value turn out when `O=C(Nc1ccc(F)cc1)c1c[nH]c2cccnc12` was run?
Answer: Its value is -6.34% [at 146 µM].

Question: Which “activity change, negative = inhibition” value does the source give for `O=C1Nc2ccccc2CN(C/C=C/c2ccccc2)C12CCNC2` (stereo not drawn) here?
Answer: Its value is -5.11% [at 146 µM].

Question: With `O=C1NCc2ccccc2CC12CCN(Cc1c[nH]c3ccccc13)C2` (stereo not drawn) as the compound, how does the “activity change, negative = inhibition” value read?
Answer: Its value is 8.74%.

Question: Which “activity change, negative = inhibition” value does the source give for `COc1ccc(CNc2ncnc3c2CN(C2CCCNC2)C(=O)CN3C)cc1` (stereo not drawn) here?
Answer: Its value is -4.51%.

Question: With `O=C1NC(=NC2CCCC2)C2(CCCN(Cc3ccsc3)C2)N1c1cc(F)cc(F)c1` (stereo not drawn) as the compound, how does the “activity change, negative = inhibition” value read?
Answer: The value was -2.59%.

Question: `COc1ccc(OC2CN(Cc3cccc4ccccc34)C2)cc1` was tested. Which “activity change, negative = inhibition” value did it give?
Answer: The value was -16% [at 146 µM].

Question: `CCOc1ccc(CN2CCC3(Cc4ccccc4CNC3=O)C2)cc1` (stereo not drawn) was tested. Which “activity change, negative = inhibition” value did it give?
Answer: The value was -15.1% [at 146 µM].

Question: How did the “activity change, negative = inhibition” value turn out when `Cc1ccc(-c2cccc(C=O)c2)cc1Cl` was run?
Answer: The value was -27.3% [at 233 µM].

Question: How did the “activity change, negative = inhibition” value turn out when `O=C1c2ccccc2CN1C1CCN(Cc2ccsc2)CC1` was run?
Answer: Its value is -5.25% [at 146 µM].

Question: Which “activity change, negative = inhibition” value does the source give for `O=C1NCc2ccccc2CC12CCN(Cc1cc(O)cc(O)c1)CC2` here?
Answer: Its value is -26.5%.

Question: How did the “activity change, negative = inhibition” value turn out when `O=C(c1cc(C2CC2)nc2onc(C3CCNCC3)c12)N1CCCCC1` was run?
Answer: The value was -1.94%.

Question: With `O=c1n(-c2ccc(Cl)cc2)nc2n1CCN([S+](=O)([O-])c1ccccc1)C2` as the compound, how does the “activity change, negative = inhibition” value read?
Answer: The value was -12.1%.

Question: For `Cc1ccc2nc(C3CCN(Cc4ccc(-c5cccs5)cc4)CC3)[nH]c(=O)c2c1`, which “activity change, negative = inhibition” value is on record?
Answer: Its value is -12%.

Question: `COc1cccc(-c2ccc(CN3C4CCC3CN(C(=O)Nc3ccccc3F)C4)cc2)c1` was tested. Which “activity change, negative = inhibition” value did it give?
Answer: The value was -19%.

Question: With `CN1CC(=O)N(C2CCNCC2)Cc2c(NCCN3CCOCC3)ncnc21` as the compound, how does the “activity change, negative = inhibition” value read?
Answer: The value was -2.01%.

Question: For `COc1ccc(-c2cc(C(=O)NCC3CC3)c3c(C4CCNC4)noc3n2)cc1` (stereo not drawn), which “activity change, negative = inhibition” value is on record?
Answer: Its value is -24.2%.

Question: Which “activity change, negative = inhibition” value does the source give for `O=C(c1ccncc1)N1CCC(c2nnc3n2CCNC3)CC1` here?
Answer: Its value is -35.4% [at 146 µM].

Question: How did the “activity change, negative = inhibition” value turn out when `CC(=O)N1CCN(c2ccc(Cl)nn2)C(=O)C1` was run?
Answer: Its value is -19.6% [at 146 µM].

Question: Which “activity change, negative = inhibition” value does the source give for `CC(C)Nc1ncnc2c1CN(C1CCCNC1)C(=O)CN2C` (stereo not drawn) here?
Answer: The value was -15.1% [at 146 µM].

Question: With `CN1CC(=O)N(C2CNC2)Cc2c(NCC3CC3)ncnc21` as the compound, how does the “activity change, negative = inhibition” value read?
Answer: The value was -14.2% [at 146 µM].

Question: Which “activity change, negative = inhibition” value does the source give for `O=C1NCc2ccccc2CC12CCCN2Cc1ccc(OC(F)(F)F)cc1` (stereo not drawn) here?
Answer: Its value is -12.6%.

Question: Which “activity change, negative = inhibition” value does the source give for `NC(Cc1ccccc1)C(=O)N1CCC2(CC1)CN(C(=O)c1ccc(Cl)cc1)CCO2` (stereo not drawn) here?
Answer: The value was -6.02%.

Question: With `Cc1cc(Cl)ccc1NC1CN(C(=O)OC(C)(C)C)C1` as the compound, how does the “activity change, negative = inhibition” value read?
Answer: The value was -10.9% [at 146 µM].

Question: With `COc1ccccc1C(=O)N1CCC(N2Cc3ccccc3C2=O)CC1` as the compound, how does the “activity change, negative = inhibition” value read?
Answer: Its value is -0.704% [at 146 µM].

Question: How did the “activity change, negative = inhibition” value turn out when `COc1cccc(-c2ccc(CN)cc2)c1` was run?
Answer: Its value is -1.18% [at 146 µM].

Question: `CCN1CCCC2(Cc3ccccc3CN([S+](=O)([O-])c3ccccc3)C2)C1` (stereo not drawn) was tested. Which “activity change, negative = inhibition” value did it give?
Answer: The value was -25.9%.

Question: For `COc1ccc(-c2nc(C3CC3)nc3c2CN(C(=O)c2ccccc2OC)CC3)cc1`, which “activity change, negative = inhibition” value is on record?
Answer: Its value is -21.2%.

Question: For `Cc1cc(C(=O)NC2CCCC2)c2c(C3CCNCC3)noc2n1`, which “activity change, negative = inhibition” value is on record?
Answer: The value was -14.4% [at 146 µM].

Question: `NCc1cccc(-c2ccsc2)c1` was tested. Which “activity change, negative = inhibition” value did it give?
Answer: The value was -23.8% [at 146 µM].

Question: With `CC(C)c1nc2c(c(-c3ccc(Cl)cc3)n1)CCN(CC1CCCCC1)CC2` as the compound, how does the “activity change, negative = inhibition” value read?
Answer: Its value is -16.6%.

Question: `CN(c1ccc(Cl)c(Cl)c1)C1CNC1` was tested. Which “activity change, negative = inhibition” value did it give?
Answer: The value was -16.7% [at 146 µM].

Question: Which “activity change, negative = inhibition” value does the source give for `CC(=O)N1Cc2ccccc2CC2(CCN(Cc3ccncc3)C2)C1` (stereo not drawn) here?
Answer: Its value is -26.4% [at 146 µM].

Question: For `O=C1NCc2ccccc2CC12CCN(Cc1cccc3ccccc13)C2` (stereo not drawn), which “activity change, negative = inhibition” value is on record?
Answer: Its value is -22.1%.

Question: For `O=c1n(-c2cccc(Cl)c2)nc2n1CCN([S+](=O)([O-])c1cccs1)C2`, which “activity change, negative = inhibition” value is on record?
Answer: Its value is -4.57%.
